# Data published in PubChem BioAssay.
# The other results are listed elsewhere or left out. Values without a mark were called inactive. Active and inactive are the calls of the source.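 How the source made its calls, unless noted: active means average inhibition above a cutoff equal to the mean inhibition of all tested compounds plus one SD (cut at about 70% in these data); inactive means the rest.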
# Columns and labels:
# [1] = target: Photoreceptor-specific nuclear receptor (Homo sapiens) (UniProt Q9Y5X4); assay: NR2E3 agonist confirmation in cells, cell-based, luminescence, CHO-S two-hybrid (AID 624378); details: CHO-S mammalian two-hybrid NR2E3-NCOR, luciferase luminescence; at 3.98 µM; stronger effect = higher value;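 further: 0% = DMSO in NR2E3 cells and 100% = DMSO in cells lacking NR2E3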
# [2] = GAL4-VP16 reporter modulators, confirmation, counter-screen for NR2E3 agonist project, cell-based, luminescence, CHO-S, high throughput (AID 624379;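 active means mean inhibition above a cutoff equal to the average over all tested compounds plus one standard deviation, cut at about 70% in these data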;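 further: luciferase from a UAS reporter driven by GAL4-VP16 transactivation; 0% = DMSO with VP16-transfected cells and 100% = DMSO with cells lacking VP16; higher means less reporter light so more repression of VP16 activity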); details: CHO-S GAL4-VP16 luciferase reporter, at 3.98 µM, stronger effect = higher value
# [3] = target: Galanin receptor type 2 (Homo sapiens) (UniProt O43603); assay: GALR2 antagonists, retest of hits, confirmation, cell-based (AID 866; in the data active means inhibition above about 27%;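 further: cells stimulated with galanin at about its EC80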); details: GALR2-expressing cells, antagonist mode, at 4 µM, stronger effect = higher value
# [4] = inhibitors of NFAT-driven beta-lactamase reporter, confirmation, counter-screen for GALR2 antagonist project, CHO NFAT-bla cells, FRET readout (AID 867;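 active means inhibition above the mean inhibition across tested compounds plus 3 SD, cut at about 27% in these data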;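 further: 0% = 500 nM thapsigargin stimulated wells and 100% = unstimulated BSA only wells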); details: thapsigargin-stimulated, at 4.2 µM, stronger effect = higher value
# [5] = target: Receptor-interacting serine/threonine-protein kinase 2 (Homo sapiens) (UniProt O43353); assay: NOD2-RIPK2 binding disruptors, retest, confirmation, fluorescence, CHO cells, BLA complementation, triplicate (AID 624370;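 active means mean inhibition across replicates above a set limit taken from the earlier primary screen, cut at about 21% in these data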;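 further: 0% = DMSO-only wells and the high end = clavulanate BLA-blocked wells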); details: CCF4 FRET, at 4.98 µM, stronger effect = higher value
# [6] = beta-lactamase reporter inhibitors in CHO cells, confirmation, artefact control for NOD2-RIPK2 interaction inhibitor project, cell-based, CHO-K1 CMV-bla, CCF4 FRET, fluorescence (AID 624371;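 active means mean inhibition above the low-control mean inhibition plus three low-control SD, cut at about 11% in these data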;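 further: 0% = DMSO only wells and 100% = clavulanate high control wells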); details: CCF4 FRET ratio, counterscreen, at 4.98 µM, stronger effect = higher value
# Sequence of Photoreceptor-specific nuclear receptor (Homo sapiens) (Q9Y5X4 whole entry, looked up, the tested form may be a part): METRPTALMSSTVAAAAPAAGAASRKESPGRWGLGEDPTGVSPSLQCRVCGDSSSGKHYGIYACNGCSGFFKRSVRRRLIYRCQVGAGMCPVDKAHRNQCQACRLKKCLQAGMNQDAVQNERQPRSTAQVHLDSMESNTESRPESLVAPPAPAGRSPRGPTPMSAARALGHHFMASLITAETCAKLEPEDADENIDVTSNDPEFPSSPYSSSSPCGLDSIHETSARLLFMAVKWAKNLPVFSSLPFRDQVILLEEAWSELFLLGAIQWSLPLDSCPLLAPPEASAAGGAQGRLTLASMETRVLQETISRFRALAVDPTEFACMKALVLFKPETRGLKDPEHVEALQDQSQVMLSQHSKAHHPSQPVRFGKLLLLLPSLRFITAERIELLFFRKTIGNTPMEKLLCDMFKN
# Sequence of Receptor-interacting serine/threonine-protein kinase 2 (Homo sapiens) (O43353 whole entry, looked up): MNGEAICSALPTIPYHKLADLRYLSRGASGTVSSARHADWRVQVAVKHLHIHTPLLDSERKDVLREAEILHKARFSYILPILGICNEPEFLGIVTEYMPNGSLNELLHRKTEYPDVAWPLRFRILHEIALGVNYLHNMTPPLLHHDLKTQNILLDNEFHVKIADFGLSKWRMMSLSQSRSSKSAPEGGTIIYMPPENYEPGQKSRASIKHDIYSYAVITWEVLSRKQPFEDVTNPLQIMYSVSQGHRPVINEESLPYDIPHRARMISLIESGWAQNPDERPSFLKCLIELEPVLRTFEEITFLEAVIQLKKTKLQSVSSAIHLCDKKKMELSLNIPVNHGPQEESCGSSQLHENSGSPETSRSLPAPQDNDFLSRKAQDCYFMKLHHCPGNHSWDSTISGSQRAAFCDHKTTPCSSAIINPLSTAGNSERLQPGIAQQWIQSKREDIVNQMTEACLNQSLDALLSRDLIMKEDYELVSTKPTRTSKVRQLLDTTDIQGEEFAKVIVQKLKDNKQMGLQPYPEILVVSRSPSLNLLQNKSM
# Sequence of Galanin receptor type 2 (Homo sapiens) (O43603 whole entry, looked up): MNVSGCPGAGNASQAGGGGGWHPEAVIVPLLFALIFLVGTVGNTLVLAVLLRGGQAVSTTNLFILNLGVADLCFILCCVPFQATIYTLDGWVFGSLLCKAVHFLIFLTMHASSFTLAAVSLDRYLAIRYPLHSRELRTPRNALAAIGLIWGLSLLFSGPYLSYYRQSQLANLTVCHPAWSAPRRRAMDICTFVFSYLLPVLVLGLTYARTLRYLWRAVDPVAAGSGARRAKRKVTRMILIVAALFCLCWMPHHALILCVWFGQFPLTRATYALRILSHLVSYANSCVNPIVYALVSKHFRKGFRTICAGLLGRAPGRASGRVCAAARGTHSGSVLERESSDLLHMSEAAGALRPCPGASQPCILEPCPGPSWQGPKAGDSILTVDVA
compound,measurement,setting,value
Clc1ccc(-n2nnnc2-c2cnc(-c3ccccn3)nc2-c2cccs2)cc1,inhibition,[1],24.1%
same,inhibition,[2],-8.49%
S=C(NN=Cc1ccccn1)Nc1ccccn1,inhibition,[1],79.5% (active)
same,inhibition,[2],14.3%
Cc1ccc(NS(=O)(=O)c2ccc(-c3coc(C)n3)cc2)c(C)c1,inhibition,[1],57.5%
same,inhibition,[2],46.7%
CNC(=O)c1sc(Nc2ccc(OCc3ccccc3)cc2)nc1C,inhibition,[1],37.7%
same,inhibition,[2],30%
Cc1csc(NC(=S)Nc2cccc(Cl)c2)n1,inhibition,[1],-131%
same,inhibition,[2],-129%
N#Cc1cccc(NC(=O)COC(=O)c2ccccc2C(=O)c2ccc(Cl)c([N+](=O)[O-])c2)c1,inhibition,[3],63.2% (active)
same,inhibition,[4],37.4% (active)
same,inhibition,[5],56.2% (active)
same,inhibition,[6],11.9% (active)
COc1ccc(S(=O)(=O)N2CCN(C(C)C(=O)Nc3ccc(C(C)C)cc3)CC2)cc1 (stereo not drawn),inhibition,[1],-2.85%
same,inhibition,[2],-0.89%
Cc1[nH]n(-c2cccc(Cl)c2)c(=O)c1-c1ccc(Cl)cc1,inhibition,[1],97.8% (active)
same,inhibition,[2],71.3% (active)
S=C(NCC1CCCO1)N1CCN(c2ccc(Cl)c(Cl)c2)CC1 (stereo not drawn),inhibition,[1],89.2% (active)
same,inhibition,[2],73.3% (active)
Cc1nc(-c2ccc(F)cc2)c(CC(=O)Nc2cc(S(=O)(=O)N3CCCCC3)ccc2C)s1,inhibition,[1],56.8%
same,inhibition,[2],-7.22%
COc1cc(NS(=O)(=O)c2ccc3ccccc3c2)c2ncccc2c1,inhibition,[5],35.7% (active)
same,inhibition,[6],18.9% (active)
same,inhibition,[1],-24.6%
same,inhibition,[2],31.6%
N#Cc1c(-c2ccccc2)nc(SCc2cccc(C(F)(F)F)c2)[nH]c1=O,inhibition,[1],43.6%
same,inhibition,[2],30.9%
